Lassa entry inh: qHTS for Inhibitors of binding or entry into cells for Lassa Virus; 300,000 compounds, 1.2% hits; Potency, µM (titrated, usually from 37.9 µM), without a hit: top-dose activity change, negative = inhibition, most hits filed as inhibitors; Lassa virus pseudotype entry inhibition, cell reporter; calls by dose curve; tested in HEK293 cells; further: nearly all actives have a fitted effect of over 50% in size
Vaccinia Venus: qHTS for Stage-Specific Inhibitors of Vaccinia Orthopoxvirus: Venus Reporter Primary qHTS. Vaccinia virus Venus reporter expression, fluorescence. Potency, µM (top dose mostly 36.5 µM), inactives show at the highest dose activity change, negative = inhibition, actives largely listed as inhibitors. 330,000 compounds, 0.46% hits. AID 720580, 2013; calls by dose curve; tested in A549 cells; further: nearly all actives have a fitted effect of over 30% in size
HCV inh: qHTS Assay for Inhibitors of Hepatitis C Virus (HCV). Huh7.5.1 HCVcc-Cre infection, luciferase reporter, 44 h. Potency, µM (top dose mostly 41.8 µM), without a hit: at the top dose activity change, negative = inhibition, usual class: inhibitors. 340,000 compounds, 3.4% hits; active means well fitted inhibition curve with a large enough effect; inconclusive means small, poorly fitted or top-dose-only effect, or another doubt; inactive means no such curve, though single readings can be large or run the other way
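Compounds are dispensed onto cells plated 4 h earlier at 1,000 per well, with HCVcc-Cre virus (about 0.5 moi) added next. Following 44 h of culture, luminescent signal is measured for 15 sec after 15 min with substrate at room temperature.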
Vaccinia mCherry: qHTS for Stage-Specific Inhibitors of Vaccinia Orthopoxvirus: mCherry Reporter Primary qHTS; Vaccinia virus mCherry reporter infection, fluorescence; Potency, µM (highest dose often 36.5 µM), without a hit: top-dose activity change, negative = inhibition, actives largely listed as inhibitors; 310,000 compounds, 0.63% hits; AID 720579, 2013; calls by dose curve; tested in A549 cells; further: nearly all actives have a fitted effect of over 35% in size
FMDV inh: High Throughput Screening for Foot and Mouth Disease Virus Antivirals; FMDV antiviral cell-based qHTS; Potency, µM (doses to about 57.9 µM), for the others: at the highest dose activity change, negative = inhibition, hits mostly inhibitors; 410,000 compounds, 1.2% hits; AID 1159524, 2015; calls by dose curve; tested in HEK293T cells; further: read-out not given here; nearly all actives have a fitted effect of over 45% in size
MARV entry inh: qHTS for inhibitors of binding or entry into cells for Marburg Virus | AID 540276, 2011 | Marburg virus pseudotyped entry inhibition, cell reporter | 300,000 compounds, 1.8% hits | Potency, µM (top dose mostly 37.8 µM), inactives show at the highest dose activity change, negative = inhibition, usual class: inhibitors; calls by dose curve; tested in HEK293 cells
An asterisk follows results filed as active; i = inactive; ? = inconclusive; . = not tested or not shown; ! = not confirmed by another sample; [ ] = remark or other dose. Most compounds without a hit are left out; they make up all but 5.3% or so of the library. On the % scale 0 is the no-effect control and ±100 the full control effect; potency means the concentration at half of the fitted maximal effect.

SMILES	Lassa entry inh	Vaccinia Venus	HCV inh	Vaccinia mCherry	FMDV inh	MARV entry inh
N#C/C(=C\c1ccc(-c2ccc(Br)cc2)o1)C(=O)NCCc1c[nH]c2ccccc12	?	-11.9%	22.4µM*	?	-8.6%	?
CN(C)CCN(CC1CCCN(Cc2ccccc2F)C1)C(=O)Cc1ccccc1F (configuration not stated)	.	.	?	.	-2.4%	.
O=C(Nc1ccc2c(c1)OCO2)c1cc(-c2ccc(O)cc2)on1	6.4%[46.1 µM]	-13.1%	?	-18.5%	34.7%	7.94µM*
CCCCCc1cc(=O)oc2c(C(CCN3CCCC(C)C3)c3cc(OC)c(OC)c(OC)c3)c(OC)cc(OC)c12 (configuration not stated)	.	?	-16.9%[8.37 µM]	?	?	.
Cc1nc2ccccc2c(=O)n1/N=C/c1ccc(C(C)C)cc1	.	.	25.1µM*	.	-4.3%	.
OC(COc1ccc(F)cc1)CN1CCN(CC(O)COc2ccc(F)cc2)CC1 (configuration not stated)	-11.5%[46.1 µM]	-11.3%	31.6µM*	-6.5%	1.4%	?
O=c1cc(N2CCOCC2)oc2c(-c3ccccc3)cccc12	-18.0%	?	.	-22.6%	-23.1%	0.316µM*!
OCCN1CCN(CC(O)COC(c2ccc(F)cc2)c2ccc(F)cc2)CC1 (configuration not stated)	?	-6.0%	?	i	-1.9%	2µM*
O=c1c(Br)c(Br)cnn1-c1ccccc1	?	?	8.91µM*	?	14.1µM*	?
Cc1cccc2c1-c1sc(C(=O)Nc3ccccc3N3CCN(C)CC3)cc1CO2	?	-23.8%	-11.9%	-18.7%	?	15.8µM*
CSC1=NC(C)(C)C=C(/C=C/c2ccc(Cl)cc2)N1	?	-24.7%	8.91µM*	-25.2%	20µM*	?
C[C@]12CC[C@@H](O)CC1=CCC1C2CC[C@@]2(C)C1CC[C@@H]2N (some centres not stated)	-4.2%[46.1 µM]	-8.6%	-3.1%	i	-9.6%	-0.8%[46.1 µM]
O=C(C[N+]12CCCc3cccc(c31)CCC2)c1ccccc1	.	?	.	-11.3%	.	.
CCn1nc(C)cc1C(=O)NCC1Cc2cccc(-c3cccnc3)c2O1 (configuration not stated)	.	-14.2%	.	-16.6%	-25.2%	.
O=C(c1ccco1)N1CCN(C(=O)c2cnn3c2NC(c2cccs2)CC3C(F)(F)F)CC1 (configuration not stated)	-2.4%	-17.2%	0.5%	-14.8%	-21.8%	-1.2%
COc1ccc(/C(O)=C2\C(=O)C(=O)N(CCN3CCOCC3)[C@H]2c2cccnc2)cc1OC	.	.	.	.	.	1.5%
CNC(=O)[C@@H]1C[C@H](Sc2nc3ccccc3[nH]2)CN1Cc1ccccc1C(F)(F)F	.	-22.1%	.	-24.7%	-9.0%	.
COc1ccccc1-c1cc(C(=O)Nc2c(C)nn(Cc3ccc(Cl)cc3)c2C)no1	?	?	.	?	28.2µM*	10µM*
CCCCn1nc(C(=O)NCC(c2cccs2)N2CCOCC2)c2ccccc2c1=O (configuration not stated)	.	.	?	.	31.6µM*	.
Cc1c(C(=O)NCC2COCCO2)cnn1-c1nccc(-c2cccs2)n1 (configuration not stated)	.	-13.4%	.	-4.3%	32.0%	.
COCCNC(=O)C1(C)CCCN(C(=O)c2c(F)ccc(C)c2F)C1 (configuration not stated)	.	-8.0%	.	i	-16.3%	.
CCc1ccc(Nc2n[n+](-c3ccccc3)c(-c3ccc(OCc4ccccc4)cc3)s2)cc1	.	?	?	i	-1.3%	.
CCOc1ccccc1Nc1cc2n(c(=O)n1)CCc1cc(OC)c(OC)cc1-2	?	-21.2%	-18.5%	-27.3%	-15.4%	?
Cc1ccc(S(=O)(=O)N2CCN(Cc3ccc4c(c3)OCO4)CC2)cc1	?	2.2%	.	-7.8%	-16.5%	.
Cc1c(CNC(C)CCc2ccccc2)c(C(=O)O)c(C)n1Cc1ccc(F)cc1 (configuration not stated)	22.7%[46.1 µM]	-14.7%	.	-4.6%	-10.7%	5.6%[46.1 µM]
SMILES	Lassa entry inh	Vaccinia Venus	HCV inh	Vaccinia mCherry	FMDV inh	MARV entry inh
c1cc(-c2nc3ccccc3o2)nc(-c2nc3ccccc3o2)c1	.	.	.	.	.	-6.5%
CCn1c(C)nc2cc(NS(=O)(=O)c3ccccc3)cc(C(=O)N3C[C@@H](C)O[C@@H](C)C3)c21	.	-9.7%	.	i	-5.4%	.
CCCC(=O)Nc1ccc(C=C(C(C)=O)C(C)=O)cc1	18.1%	-19.8%	17.5%	-20.9%	22.4µM*	-10.7%
Cc1cc(C(=O)N(Cc2cc3cc4c(cc3nc2N2CCOCC2)CCC4)CC2CCCO2)c(=O)[nH]c1C (configuration not stated)	.	-18.6%	.	-6.5%	22.3%	.
O=C(CSc1nnc(-c2ccc(OC(F)F)cc2)o1)N1CCOCC1	28.3%	?	?	15.8µM*	.	2.3%
CCN(CC)CCNC(=O)c1ccc(NC(=O)c2cccc(S(=O)(=O)N(C)C3CCCCC3)c2)cc1	.	.	?	.	7.9%	.
CSC1=NC(C)(C)C=C(/C=C/c2ccc(Cl)cc2Cl)N1	-26.9%	-5.8%	?	-26.5%	?	?
Cc1nn2c(=O)cc(COC(=O)c3cccc(NC(=O)COc4ccccc4C)c3)nc2s1	26.3%[46.1 µM]	-6.6%	.	-4.4%	2.82µM*	.
CCC1CN(C(=O)N2CCC(C(=O)NCc3ccc(OC)cc3OC)CC2)c2cc(C)ccc2O1 (configuration not stated)	?	-9.6%	.	-2.6%	-12.5%	.
CCc1ccc(NC(=O)C2CCCN(S(=O)(=O)c3cccc4cccnc34)C2)cc1 (configuration not stated)	?	-12.4%[7.34 µM]	.	-8.2%[7.34 µM]	0.0%	?
O=C(NCC1CCCO1)c1ccc2c(=O)n(CC3CCCO3)c(=S)[nH]c2c1 (configuration not stated)	0.5%	.	-22.5%	.	5.8%	29.9%
Cc1sc(N/N=C/c2cccnc2)nc1-c1ccccc1	2.91µM*	.	?	.	?	?
Cc1c(C(=O)NC2CCCC2)sc2ncnc(NCCN(C)C)c12	.	-4.1%	.	-6.6%	-4.8%	.
Cc1ccc2cccc(NC(=O)c3ccc(-c4cccc([N+](=O)[O-])c4)o3)c2n1	4.2%[46.1 µM]	-7.1%	.	-4.9%	-1.2%	-8.9%[46.1 µM]
[O-][n+]1c(/C=C/c2ccccc2)ccc2ccccc21	.	.	10µM*	.	-30.2%	.
COc1cc2c(cc1OC)C(C)N(C(=O)c1cc3c(C)cc(C)cc3[nH]1)CC2 (configuration not stated)	?	-11.4%	22.4µM*	i	-18.0%	3.16µM*
CCc1nc(SCC(=O)c2ccccc2)c2c(=O)n(C)c(=O)n(C)c2n1	14.1%[46.1 µM]	-6.5%	12.6µM*	-4.5%	?	?
c1ccc(-c2csc3ncnc(NCC4COc5ccccc5O4)c23)cc1 (configuration not stated)	?	?	0.562µM*	?	28.2µM*	2.24µM*
COC(=O)c1cc(-c2ccccc2)sc1N	?	-19.3%	2µM*	-9.1%	32.6%	?
CCOc1ccc(OCCSc2ccc(S(=O)(=O)N3CCN(C)CC3)cn2)cc1	.	.	11.2µM*	.	-20.9%	.
